The source of these data is PubChem BioAssay AID2685 (National Center for Advancing Translational Sciences (NCATS), 2010).

Hit rate of the full screen: of about 320,000 compounds, about 2,100 (0.66%) were called active. Not shown: some 53% with an inconclusive outcome. Calls come from the whole dose curve; as a rule, active = well fitted inhibition curve with a large enough effect in the signal ratio, with a control signal flat (not every such curve was filed as active); inconclusive = small, poorly fitted or top-dose-only effect, or effect the other way, or a change in a side signal; inactive = flat fitted curve, though single readings scatter; the % refers to the signal ratio. Shown is part of a subset that was picked to be rich in actives.
Potency is the fitted concentration of half-maximal effect.

This assay can be described thus: qHTS Assay for Lipid Storage Modulators in Drosophila S3 Cells.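 For cell number change: cells counted by Cell Tracker Red CMTPX staining in the red channel.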 Conditions: BODIPY lipid droplet fluorescence, 18-24 h, cells fed with added oleic acid; cell number change: measured here: cell count max response; series mostly up to 46.1 µM. In a few lines: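 Drosophila S3 cells loaded with oleic acid (400 uM, as added) and compounds at several concentrations; lipid droplets imaged by 488-nm laser-scanning cytometry, 500–530 nm intensity and object ratio to cell channel. Percent activity normalized to 20 uM Triacsin C.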
Turning to `CC(=O)N1CCc2c(sc(NC(=O)Cc3ccc(F)cc3)c2C#N)C1`, the Potency result is “inactive” and the cell number change was 7.34%.

In the case of `CCOC(=O)N1CCN(C(=O)CSc2ccc(Cl)cc2)CC1`, the Potency was 2.59 µM (active) and the cell number change worked out at 4.78%.

With `CCOC(=O)c1ccc(NC(=O)Cn2c(=O)oc3ccccc32)cc1`, the Potency entry was “inactive” and the cell number change is 2.64%.

Turning to `COc1ccc(OC)c(NC(=O)CC(NCCC2=CCCCC2)C(=O)O)c1` (stereo not drawn), the Potency is 4.61 µM (active) and the cell number change was 1.58%.

As to `CCCC1CC(CCc2ccccc2)OS(=O)(=O)N1` (stereo not drawn), the Potency entry was “inactive” and the cell number change is 22.3%.

With `Cc1ccc(/C=N/NC(=O)c2csc3c2CCCC3)cc1`, the Potency was 16.4 µM (active) and the cell number change was determined as -23.6%.

In the case of `Cc1cccc(N(Cc2cc(=O)[nH]c3ccccc23)C(=O)C(C)C)c1`, the Potency entry was “inactive” and the cell number change was -7.9%.

In the case of `COc1ccc(-c2nc(CS(=O)CC(=O)NC3CCCCCC3)c(C)o2)cc1` (stereo not drawn), the Potency result was “inactive”.

As to `CC(C)(C)c1ccc(C(=O)NCC(=O)N2CCCC2)cc1`, the Potency result was “inactive” and the cell number change was found to be 12.2%.

Consider `O=C(Nc1ccc(F)cc1)c1ccccc1`, for which the Potency entry was “inactive”.

With `COc1ccc(C(=O)O)cc1S(=O)(=O)N1CCN(c2ccccn2)CC1`, the Potency is 0.82 µM (active) and the cell number change was 2.78%.

Take `Cc1ccc(-n2c3c(c(=O)[nH]c2=O)C(NS(=O)(=O)c2ccc(C)cc2)(C(F)(F)F)C(=O)N3)cc1` (stereo not drawn): the Potency result is “inactive” and the cell number change came out at -0.886%.

`Cc1nc2nc[nH]n2c(=O)c1CCOC(=O)c1c(F)cccc1F`: the Potency result was “inactive” and the cell number change was -14%.

For the molecule `COc1ccc(/C=C/c2c(-c3ccc(OC)cc3)oc3cccnc23)cc1`, the Potency result was “inactive” and the cell number change was -16.2%.

With `C/C(=N\NC(=O)c1c(C)nc2ccccn12)c1ccc(O)cc1O`, the Potency is 5.8 µM (active) and the cell number change is 6.25%.

For `NC(=O)C1CCN(c2ccc(C(F)(F)F)cc2[N+](=O)[O-])CC1`, the Potency entry was “inactive”.

As to `COc1ccc(/C=N/NC(=O)c2ccncc2)cc1CSc1nc2ccccc2s1`, the Potency entry was “inactive” and the cell number change came to 1.7%.

On to `CCc1ccc2oc(-c3ccc(NC(C)=O)cc3)nc2c1`, for which the Potency was 11.6 µM (active).

For the molecule `COc1ccc(N2CCN(C(=O)c3ccc(CNS(=O)(=O)c4cc(C)ccc4C)cc3)CC2)cc1`, the Potency is 7.31 µM (active) and the cell number change is -25.1%.

`Cc1ccc(S(=O)(=O)NC(C(=O)N2CCOCCOCCOCCOCC2)C(C)C)cc1` (stereo not drawn): the Potency entry is “inactive” and the cell number change turned out to be -9.21%.

In the case of `CCOc1ccc(Cl)cc1S(=O)(=O)N1CCCC1`, the Potency entry was “inactive” and the cell number change was 23.3%.

Consider `CCOC(=O)C(C)(C)N(Cc1cccc(C)c1)S(=O)(=O)c1cccc([N+](=O)[O-])c1`, for which the Potency result was “inactive” and the cell number change was -5.11%.

Regarding `COc1cccc(OCc2cc(C(=O)N3CCN(C(C)=O)CC3)no2)c1`, the Potency result is “inactive” and the cell number change was 19%.

With `CC(C)CCNC(=O)C(C)N(Cc1ccc(F)cc1)C(=O)c1ccc(CN2CCOCC2)o1` (stereo not drawn), the Potency result was “inactive” and the cell number change came to -9.3%.

On to `CC1=NOC(=O)/C1=C/c1ccc(N(C)C)cc1`, for which the Potency entry is “inactive” and the cell number change is -16.6%.

Regarding `Cc1ccccc1C(=O)Nc1cccc(-c2ccc3nncn3n2)c1`, the Potency entry is “inactive” and the cell number change was 10.3%.

In the case of `COCCN(C(=S)Nc1ccccc1OC)C(C)c1cccs1` (stereo not drawn), the Potency result was “inactive” and the cell number change was 10.3%.

For `C/C(=N\NC(=O)c1ccc(C)cc1)c1c(C)[nH]n(-c2ccccc2)c1=O`, the Potency is 9.2 µM (active) and the cell number change was -9.89%.

On to `CCC(C(=O)Nc1ccc2c(c1)OCCO2)n1c(=O)[nH]c2ccccc2c1=O` (stereo not drawn), for which the Potency result was “inactive” and the cell number change is -11.6%.

Turning to `Cc1ccc2nc(SC(C)C(=O)N3CCCC3)[nH]c2c1` (stereo not drawn), the Potency entry is “inactive” and the cell number change turned out to be 17.4%.

In the case of `CC(=O)OCn1nnc2ccccc2c1=O`, the Potency entry is “inactive” and the cell number change was 12.3%.

In the case of `COc1ccc(-c2cc3nc(C)c(CCC(=O)N4CCN(c5ccccn5)CC4)c(C)n3n2)c(OC)c1`, the Potency result was “inactive” and the cell number change is -15.1%.

As for `CCCOC(=O)CCCC[C@H]1SC[C@@H](NC(=O)OC)[C@H]1NC(=O)OC`, the Potency entry is “inactive” and the cell number change was 5.48%.

As for `Cc1cc(C)c2c(N)c(C(=O)c3ccc(Br)cc3)oc2n1`, the Potency entry was “inactive” and the cell number change was -13.1%.

In the case of `COc1ccccc1CNC(=O)[C@@H]1CCCN1S(=O)(=O)c1ccc(Cl)cc1`, the Potency entry is “inactive” and the cell number change was -7.14%.

Consider `COc1cccc(NC(=O)CSc2nnc3cc(C)nc(N)n23)c1`, for which the Potency result was “inactive” and the cell number change was -13.7%.

For the molecule `O=C(O)CC1S/C(=N/N=C/c2ccc(Br)cc2)N(c2ccccc2)C1=O` (stereo not drawn), the Potency result is “inactive” and the cell number change was -1.06%.

Turning to `COc1cccc(-c2ccc(C#N)c(OC(=O)c3c(Cl)cccc3Cl)n2)c1`, the Potency result was “inactive” and the cell number change turned out to be -22.9%.

Take `COC(=O)C1=C(C)N(C2CCCC2)C(=O)C1(NC(C)=O)C(F)(F)F` (stereo not drawn): the Potency result was “inactive”.

Consider `COc1cccc(/C=N/NC(N)=S)c1OCc1cccc(Cl)c1`, for which the Potency was 8.2 µM (active) and the cell number change came to 0.0836%.

Take `COc1ccc(NC(=O)Cn2nnc(C(=O)NCCc3ccccc3)c2N)c(OC)c1`: the Potency result is “inactive” and the cell number change is 6.1%.

Turning to `Cc1ccc(-n2cc(S(=O)(=O)c3ccc(C)cc3)[nH]c2=O)cc1`, the Potency entry was “inactive” and the cell number change is 12.8%.

In the case of `CN(Cc1c(F)cccc1Cl)C(=O)CNC(=O)c1cccs1`, the Potency result is “inactive” and the cell number change was -5.78%.

Regarding `CCCCCCN1C2=NCCCN2c2ccccc21`, the Potency result was “inactive” and the cell number change was -6.55%.

On to `O=C(O)CCCC(=O)Nc1ccccc1C(=O)N1CCCC1`, for which the Potency is 4.61 µM (active) and the cell number change came out at 0.517%.

Turning to `O=C(NCc1csc2ccc(Cl)cc12)Nc1ccccc1`, the Potency entry was “inactive” and the cell number change is -21.1%.

With `CC(C)(C)C1CCC(=O)N(CCSc2ccccc2)CC1` (stereo not drawn), the Potency is 6.51 µM (active) and the cell number change came out at -4.53%.

As to `COc1cc(/C=C/C(=O)OCC(=O)N2CCC(C)CC2)ccc1O`, the Potency entry is “inactive” and the cell number change was 24.6%.

On to `Cc1cc(C(=O)CCC(=O)Nc2ncccc2O)c(C)s1`, for which the Potency result is “inactive” and the cell number change is 23.7%.
